Records with an inconclusive call do not appear. A call without a number means that no potency is given here. Unmarked numbers belong to inactive results. Activity calls are given as the source filed them. The call rests on the fitted dose curve; in most records, active means well fitted cell-killing curve with a large enough effect in the repeat runs; inconclusive means weak or mixed curves, or effect the other way; inactive means flat fitted curve, though single readings scatter.
Experiment: cAMP Responsive Elements (CRE) small molecule agonists, cell-based qHTS assay: qHTS cell viability counter screen (AID 2060914); further: nearly all actives have a fitted effect of over 50% in size
Settings: CRE-bla HEK293T viability, CellTiter-Glo luminescence, 5 h; series mostly up to 92.4 µM
How it was run: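 Cells are seeded and incubated 18 h, treated with compounds in DMSO for 3 h, read for the bla reporter, then given CellTiter-Glo; luminescence is measured after 30 min at room temperature.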

Compound	Potency	activity change, negative = cytotoxicity
CCOC(=O)[C@H](CCc1ccccc1)N[C@@H](C)C(=O)N1Cc2ccccc2C[C@H]1C(=O)O	inactive	
O=C(O)C1CCC1	inactive	
COC(=O)CCCCCCCC(=O)OC	inactive	
CC(=O)OCCN(CCOC(C)=O)c1ccc(N=Nc2ccc([N+](=O)[O-])cc2C#N)cc1	inactive	
S=c1nccc[nH]1	inactive	
O=[N+]([O-])c1cncn1CCN1CCOCC1	inactive	
OCCN1CCNCC1	inactive	
CCC1(c2ccccc2)C(=O)NCNC1=O	inactive	
O=C(O)c1cn(-c2ccc(F)cc2)c2cc(N3CCNCC3)c(F)cc2c1=O	inactive	
CN(CCOc1ccc(CC2SC(=O)NC2=O)cc1)c1ccccn1 (stereo not given)	inactive	
CC/C=C(\C)C=O	inactive	
CC(CN)CC(C)(C)CCN (stereo not given)	inactive	
CC(C)=CCCC(C)CC(=O)O (stereo not given)	inactive	
C[C@@H]1CC(=O)NN=C1c1ccc(NN=C(C#N)C#N)cc1	inactive	
CCC(Cl)CC(Cl)C(Cl)C(Cl)C(Cl)C(C)Cl (stereo not given)		-0.221% [at 18.9 µM]
Cc1cc(C(C)(C)C)c(O)c(C)c1CC1=NCCN1	inactive	
ClC(Cl)(Br)Br	inactive	
CCCc1ccc(OCC(=O)N2CCN(C(=O)COc3ccc(CCC)cc3OC)CC2)c(OC)c1	inactive	
CCCc1ncc(C[n+]2ccccc2C)c(N)n1	inactive	
CN(C)CC/C=C1/c2ccccc2COc2ccc(CC(=O)O)cc21	inactive	

Compound	Potency	activity change, negative = cytotoxicity
CNCCCN1c2ccccc2CCc2ccccc21	inactive	
c1ccc(CN(CC2=NCCN2)c2ccccc2)cc1	inactive	
ClCCOCCOCCCl	inactive	
CCCC(=O)O[C@]1(C(=O)CC)CC[C@H]2[C@@H]3CCC4=CC(=O)CC[C@]4(C)[C@H]3[C@@H](O)C[C@@]21C	inactive	
Nc1ccn([C@@H]2O[C@H](CO)[C@@H](O)C2(F)F)c(=O)n1	inactive	
CCCC(=O)OC(C)(C)Cc1ccccc1	inactive	
CCC(C)(O)CCCC(C)C (stereo not given)	inactive	
CC1(COc2ccc(CC3SC(=O)NC3=O)cc2)CCCCC1 (stereo not given)	inactive	
Cc1ccc(S(N)(=O)=O)cc1	inactive	
CCCCCCCCS	inactive	
O=C(O)Cc1sc(-c2ccccc2)nc1-c1ccc(Cl)cc1	inactive	
Cc1nc2ccccc2n1Cc1ccc(Cl)cc1	inactive	
COc1c(C)c2c(c(O)c1C/C=C(\C)CCC(=O)OCCN1CCOCC1)C(=O)OC2	inactive	
CCCC(C)C(=O)O (stereo not given)	inactive	
CC1(O)CSC(C)(O)CS1 (stereo not given)	inactive	
CC[C@H]1CC[C@H](NCc2cc3c(cc2OC)[C@H]2C[C@H]2C(=O)N3C)[C@H](c2ccccc2)N1	inactive	
OCC1CCCO1 (stereo not given)	inactive	
CN1C(CSCC(F)(F)F)Nc2cc(Cl)c(S(N)(=O)=O)cc2S1(=O)=O (stereo not given)	inactive	
Cc1cc(C(C)(C)C)cc(C)c1CC1=NCCN1	inactive	
N=C(N)c1ccc(OCCCOc2ccc(C(=N)N)cc2)cc1	inactive	
